ERG-DNA inh – inhibitors of human ERG Ets domain-DNA interaction | P11308 | fluorescence polarization, His-ERG Ets domain / labelled DNA | Potency, µM (doses to about 76.9 µM), usual class: inhibitors | 0.028% of 370,000 active; active means well fitted inhibition curve with a large enough effect in the polarisation, with a control signal flat; inconclusive means small, poorly fitted or top-dose-only effect, or effect the other way, or a change in a side signal; inactive means no such curve, though single readings can be large or run the other way; the % refers to the polarisation;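 further: polarization taken with two DNA probes labelled with fluorescein and Texas red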
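His-tagged ERG Ets domain (1 uM in the protein solution; 300mM KCl, 50mM Tris-HCl, 1mM EDTA, 1mM DTT, pH 7.5) received compound, then a probe mix of 5 nM fluorescein-DNA and 100nM Texas-615-DNA. Fluorescence polarization was read for both dyes.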
Apoferritin bind – candidate novel general anesthetic via apoferritin binding. P02791. apoferritin/1-aminoanthracene competitive binding, fluorescence. Potency, µM (highest dose often 77.5 µM), most hits filed as inhibitors. 0.074% of 350,000 active; further: nearly all actives have a fitted effect of over 20% in size
Target sequence (P02791 2-175 limits assumed): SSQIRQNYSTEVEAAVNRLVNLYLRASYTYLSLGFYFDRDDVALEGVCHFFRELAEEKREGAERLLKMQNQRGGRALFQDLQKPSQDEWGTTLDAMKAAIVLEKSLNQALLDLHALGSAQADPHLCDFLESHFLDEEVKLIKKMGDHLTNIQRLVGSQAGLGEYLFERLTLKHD
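Probe: 1-aminoanthracene (50% saturated, PBS). Protein: horse-spleen apoferritin, 10 uM. Incubation: 10 min, room temperature. Detection: 380 nm excitation, 535 nm emission. Analysis: normalized response, four-parameter Hill.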
GoLoco inh red – inhibitors of human Gai1-RGS12 GoLoco interaction (red fluorophore) | Gai1:RGS12 GoLoco peptide FP, rhodamine, 10 min | 0.44% of 230,000 active | Potency, µM (titrated, usually from 61.6 µM), most hits filed as inhibitors; active means well fitted inhibition curve with a large enough effect, not every such curve was filed as active; inactive means no such curve, though single readings can be large or run the other way; further: nearly all actives have a fitted effect of over 30% in size
Target sequence (P63096 whole entry, looked up): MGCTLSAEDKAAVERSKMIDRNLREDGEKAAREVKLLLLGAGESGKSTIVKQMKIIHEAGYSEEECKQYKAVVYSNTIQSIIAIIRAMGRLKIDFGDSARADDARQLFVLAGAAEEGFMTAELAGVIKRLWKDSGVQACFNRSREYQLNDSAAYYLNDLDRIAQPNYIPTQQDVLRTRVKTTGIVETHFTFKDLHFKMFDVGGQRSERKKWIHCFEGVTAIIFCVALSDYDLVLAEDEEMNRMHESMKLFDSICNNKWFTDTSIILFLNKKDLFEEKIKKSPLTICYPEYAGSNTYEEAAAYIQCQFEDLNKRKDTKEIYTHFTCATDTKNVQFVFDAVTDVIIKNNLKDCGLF
BRCA1 expr up – BRCA1 expression activation | MCF7-BRCA1-FFLuc reporter, luminescence, 48 h; response scale: scaled: vehicle 0%, 10 µM genistein 100% | Potency, µM (series often up to 46.1 µM), actives largely listed as activators | 1.1% of 380,000 active | AID 624202; further: nearly all actives have a fitted effect of over 80% in size
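Compounds are tested at multiple concentrations on MCF7 BRCA1-luciferase reporter cells seeded at 2000 per well; after 48 h, a single luminescence end-point is taken and curves fitted to the normalized data.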
Large screens that a line does not name were inactive. Hits are enriched below; roughly 1.2% of the tested compounds scored in any of these assays. Unless noted, the call rests on the fitted dose curve; in most records, active means well fitted curve in the direction sought with a large enough effect; inconclusive means small, poorly fitted or top-dose-only effect, or another doubt; inactive means no such curve, though single readings can be large; an effect the other way counts as inactive or inconclusive.

CCCc1n(CC(O)COC2CCCCC2)c2ccccc2[n+]1C (stereo not given)	none
COc1ccc(/C=C/c2nnc(NC(=O)COc3cccc(C)c3)s2)cc1	BRCA1 expr up 4.5µM
Cc1nc(SCC(=O)Nc2ccc(N3CCOCC3)cc2)nc(C)c1C	none
CC1=CC2=C(OC1N(C)C)c1cccc3cccc(c13)C2=O (stereo not given)	GoLoco inh red 18µM
c1ccc(OCc2nc(-c3ccncc3)no2)cc1	BRCA1 expr up 11µM
COc1ccc(-c2cc(=O)[nH]c3ccccc23)cc1	none (no result: Apoferritin bind, GoLoco inh red)
COc1cccc(NC(=O)Cn2c(=O)n(CCCC(=O)NCc3ccc4c(c3)OCO4)c(=O)c3ccccc32)c1	none (no result: GoLoco inh red)
Cc1ccccc1NC(=O)CN1C(=O)CCn2nc(-c3cccn3C)cc21	none (no result: GoLoco inh red, BRCA1 expr up)
CCc1cc(=O)oc2cc(OCc3ccc(C(=O)O)o3)ccc12	BRCA1 expr up 6.3µM (no result: GoLoco inh red)
O=C(CSc1nncs1)NC(=O)Nc1ccc2c(c1)OCCO2	BRCA1 expr up 4.5µM
CCN1CCN(c2ccc(NC(=O)c3ccc(C#N)cc3F)cc2Cl)CC1	none
COc1cccc2[nH]c(=O)c(-c3ccccc3)cc12	BRCA1 expr up 3.2µM (no result: GoLoco inh red)
COc1ccc(CNc2ccc([N+](=O)[O-])cn2)cc1	BRCA1 expr up 10µM (no result: GoLoco inh red)
COc1ccccc1CCNS(=O)(=O)CCNC(=O)c1ccccc1	none (no result: Apoferritin bind, GoLoco inh red)
Cc1cccc(NC(=O)C2C3CCCCC32)c1 (stereo not given)	BRCA1 expr up 10µM (no result: GoLoco inh red)
O=C(OCC12CC3CC(CC(C3)C1)C2)c1ccc(NCc2cc(O)ccc2O)cc1	none (no result: ERG-DNA inh, Apoferritin bind, GoLoco inh red)
CCC(C)(C)NC(=O)CCCSc1nc2ccccc2s1	BRCA1 expr up 3.5µM
CC1(C)Nc2cccc3c(N=Nc4ccc(N=Nc5ccccc5)c5ccccc45)ccc(c23)N1	none (no result: ERG-DNA inh, Apoferritin bind, GoLoco inh red)
Fc1cccc(Cl)c1Cn1nnc(-c2ccc3c(c2)OCO3)n1	BRCA1 expr up 8.91µM
COC(=O)C1=C(C(=O)OC)[C@@H]2N(C)c3ccc(OC)cc3[C@@]23C[C@@H](C(=O)OC)N(S(=O)(=O)c2ccc(C(F)(F)F)cc2)C3=N1	none (no result: ERG-DNA inh, Apoferritin bind, BRCA1 expr up)
Cc1[nH]c2ccccc2c1C(=O)CCl	none
COc1cc(C)ccc1OCc1cc(C(=O)NCc2ccncc2)no1	BRCA1 expr up 7.94µM (no result: GoLoco inh red)
O=C(/C=C/c1cccs1)c1ccc(NC(=O)c2cccc(Br)c2)cc1	BRCA1 expr up 11.2µM
COCCNC(=O)c1ccc2c3n(nc2c1)-c1ccc(Cl)cc1CO3	BRCA1 expr up inconclusive
COc1ccc(CCN2CCC[C@H](CN3CCc4cc(OC)c(OC)cc4CC3=O)C2)cc1OC	none (no result: ERG-DNA inh, GoLoco inh red, BRCA1 expr up)
O=C(CCSCc1ccccc1F)N1CCN(c2ccccn2)CC1	BRCA1 expr up 10µM (no result: ERG-DNA inh)
COC(=O)c1cccc(-n2c(C)cc(/C=C3\SC(=O)NC3=O)c2C)c1	BRCA1 expr up 10µM (no result: ERG-DNA inh, Apoferritin bind, GoLoco inh red)
NC(=NCc1ccco1)NC(=O)c1ccc(Cl)cc1	BRCA1 expr up 11.2µM (no result: GoLoco inh red)
Cc1ccc(-c2nn(-c3ccccc3)cc2C=C2C(=O)CC(C)(C)CC2=O)cc1	BRCA1 expr up 6.3µM
COc1cc2c(cc1N)-c1ccc(N)cc1C2	BRCA1 expr up 7.94µM (no result: Apoferritin bind, GoLoco inh red)
COc1cccc(/C=N/n2nnnc2N)c1	none
Cn1c(=O)c(NCCc2ccccc2)c2c3c(cccc31)C(=O)c1ccccc1-2	ERG-DNA inh inconclusive, GoLoco inh red 4.5µM
c1ccc2c(CCc3c[nH]c4ccccc34)ccnc2c1	none (no result: ERG-DNA inh, Apoferritin bind, GoLoco inh red)
O=C(c1ccc(-c2ccccc2Cl)o1)N1CCC1	BRCA1 expr up 2.82µM (no result: Apoferritin bind, GoLoco inh red)
O=c1[nH]c(=S)[nH]c2n[nH]nc12	none (no result: ERG-DNA inh, Apoferritin bind, GoLoco inh red)
Cc1ccc(N(CC(=O)N2CCN(c3cc(C)ccc3C)CC2)S(=O)(=O)c2c(C)nn(C)c2C)cc1	none (no result: GoLoco inh red)
Cc1cccc(N2CCN(c3nc4ccc(C(=O)c5ccccc5)cc4n4cnnc34)CC2C)c1 (stereo not given)	none (no result: GoLoco inh red, BRCA1 expr up)
CCc1ccc(C(=O)Nc2ccc3nc(C)ccc3c2)cc1	BRCA1 expr up 3.2µM (no result: GoLoco inh red)
COc1ccc(Br)cc1CNc1ccc(O)cc1	GoLoco inh red 20µM
CC1CCN(C(=O)c2ccc(-c3ccccc3Cl)o2)CC1	BRCA1 expr up inconclusive (no result: Apoferritin bind, GoLoco inh red)
O=C(NCCn1ccc2ccccc21)c1ccc2c(c1)OCO2	BRCA1 expr up 2.51µM
Cc1c(Cl)cccc1NC(=O)C(CCS(C)(=O)=O)N1Cc2ccccc2C1=O (stereo not given)	none (no result: GoLoco inh red, BRCA1 expr up)
COC(=O)c1ccc(/C=N/OCC(=O)NC2CCCC(C)C2C)cc1 (stereo not given)	Apoferritin bind 11µM
O=C(/C=C/c1ccc2c(c1)OCO2)c1ccccc1	none (no result: ERG-DNA inh, Apoferritin bind, BRCA1 expr up)
